Each structure is given as a SMILES string. The whole screen tested about 69,000 compounds, of which about 420 (0.61%) showed an effect of 50% or more. The list comes from a sample in which strong results are over-represented; it also holds similar structures and randomly drawn compounds.

The experiment concerns the target T1, Histidine--tRNA ligase (Leishmania infantum) (UniProt A4I591).
T1 sequence (whole entry): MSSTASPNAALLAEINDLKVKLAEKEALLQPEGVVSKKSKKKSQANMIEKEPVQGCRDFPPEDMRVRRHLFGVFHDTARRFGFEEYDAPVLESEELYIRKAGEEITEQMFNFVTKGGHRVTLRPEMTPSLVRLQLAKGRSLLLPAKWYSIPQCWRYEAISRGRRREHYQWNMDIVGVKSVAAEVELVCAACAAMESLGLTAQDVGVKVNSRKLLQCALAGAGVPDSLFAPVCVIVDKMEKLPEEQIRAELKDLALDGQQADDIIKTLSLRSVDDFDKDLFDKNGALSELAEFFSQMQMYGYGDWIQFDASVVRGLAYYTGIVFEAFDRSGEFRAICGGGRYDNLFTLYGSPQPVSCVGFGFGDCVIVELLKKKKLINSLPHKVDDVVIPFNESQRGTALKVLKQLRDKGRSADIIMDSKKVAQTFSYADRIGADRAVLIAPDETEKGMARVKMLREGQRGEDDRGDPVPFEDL
In words: Leishmania infantum Histidine tRNA synthetase (LdHisRS). To be noted: 30 µM. Also on record: scale not given: in the data most compounds retested in dose-response had high values. Format: functional.
On to `CCn1cc(-c2cc(-c3ccn(C)c3)nc(N)c2C#N)cc1C#N`, for which the Percent Effect turned out to be 10.4%.

For the molecule `COc1cc(CNc2cnn(C)c2)cc2c1OCCO2`, the Percent Effect came to 53.6%.

As for `COc1ccccc1C1(CNCc2ccc([S+](C)[O-])cc2)CC1` (stereo not given), the Percent Effect is 12.1%. As for `O=C(NCCNc1ncccn1)c1ccc(Br)cc1`, the figure is 18.4%; as for `CCC1=N[C@@]2(CC[C@@H]3CN(CC(C)C)C[C@@H]32)C(=O)N1`, 11.1%.

On to `CN1C(=O)CO[C@H](c2ccc(NC(=O)Nc3ccccc3)cc2)[C@H]1CO`, for which the Percent Effect is 14.9%. With `CN(C)C[C@H]1OC[C@@H]2CCN(C(=O)Cc3cccs3)C[C@@H]21`, the Percent Effect worked out at 7.89%. As for `CC1=N[C@@]2(CC[C@@H]3CN(S(=O)(=O)N(C)C)C[C@@H]32)C(=O)N1CC(C)C`, the figure is 9.02%; as for `COc1ccc(C(NCc2ccc(C#N)cc2)C2CC2)cc1` (stereo not given), 29.1%; as for `Cc1cc(N2CCC(Cc3ccccc3)CC2)nc(-c2ccncc2)n1`, 62.5%. In the case of `CCN1C[C@H]2C3(CCN(S(=O)(=O)CC)CC3)CC[C@@]2(C(=O)N(C)C)C1`, the Percent Effect was 7.69%. As for `CC(=O)Nc1ccc(CN(C)Cc2snnc2C)cc1`, the figure is 16.3%; as for `CN(C)C(=O)N1C[C@H](Oc2ccccn2)[C@H]2OCCC[C@H]21`, 8.74%. As for `O=C1[C@H]2CN(CC3CC3)C[C@H]2CN1Cc1cccc(F)c1`, the figure is -1.5%; as for `O=S(=O)(CCCn1cncn1)Cc1ccc(F)cc1Cl`, 109%; as for `Cn1nc2c(cc1=O)CN(Cc1coc(-c3ccccc3)n1)CC2`, 44.7%. As for `CCc1ccc2c(C3CN(S(C)(=O)=O)C3)ncn2c1`, the Percent Effect is 12.6%.

On to `Fc1cccc(N2C[C@H]3CCN(c4cccnc4)C[C@H]3C2)c1`, for which the Percent Effect worked out at 61.5%.

As for `Cc1nc(CN)cc(N2CCC(O)(c3ccc(Cl)cc3)CC2)n1`, the Percent Effect was determined as 7.04%. Take `O=C(Cc1csc(-c2ccco2)n1)N1CCN(c2nccs2)CC1`: the Percent Effect is 20%. For the molecule `NCCc1cccc(CN2CCN(c3ccccc3)C(=O)C2)c1`, the Percent Effect was 55.7%.

As for `CCN(Cc1cccc2c1OCO2)CC1CCCO1` (stereo not given), the Percent Effect turned out to be 20%. For `CC(C)(C)SCCN1CC(=O)N2CC[C@@H](O)C[C@H]2C1=O`, the Percent Effect amounted to 10.6%. Take `c1cncc(CN2CC[C@@H]3O[C@H](COCCN4CCCC4)CC[C@@H]32)c1`: the Percent Effect was 16%. Turning to `CC(C)C(C)NC(=O)Nc1cccn(C)c1=O` (stereo not given), the Percent Effect came out at 63.4%. On to `c1cnc(N2C[C@H]3CCN(CCN4CCCC4)C[C@H]3C2)cn1`, for which the Percent Effect came out at 25.7%.

`Cc1nc(-c2ccc(CC(=O)N3CCN(C(=O)C(C)C)CC3)cc2)cs1`: the Percent Effect was 63.6%.

For `CCN(CC)C(CNC(=O)c1ccc(S(C)(=O)=O)cc1)c1ccco1` (stereo not given), the Percent Effect was found to be 19.2%. As for `NCC1Cc2cc(-c3nccc(N4CCC(O)CC4)n3)cc(F)c2O1` (stereo not given), the Percent Effect stood at 51.4%.

`Cc1cc(C(=O)N2C[C@@H]3COC[C@]3(COCc3cccnc3)C2)no1`: the Percent Effect is 12.6%. With `Cc1ccsc1C(=O)Nc1cnn(CC(=O)NC2CCCC2)c1`, the Percent Effect was found to be 3.23%. The result for `Cn1ccnc1CN1CCCC(Cc2ccnc3ccncc23)CC1` (stereo not given) reads 43.3%. The result for `Cc1ccc(N2CCCC(N(C)c3nn4cc(C)nc4s3)C2)nn1` (stereo not given) reads 15.9%; that for `COc1ccc(-c2nc(CCNCc3ccncc3)co2)cc1`, 24.5%; that for `N#Cc1c(SCCN2CCCCC2)sc2c(O)cc(O)nc12`, 24.7%. On to `c1ccc(-c2cc(CN3C[C@@H]4CC[C@H](C3)N(CC3CCC3)C4)on2)cc1`, for which the Percent Effect was 51.7%. Turning to `O=C(c1cccc(F)c1)N1CC[C@@H]2CN(c3ncccn3)CCO[C@@H]2C1`, the Percent Effect is 6%. On to `O=C(c1cnnn1-c1ccccc1)N1CCCC(c2ccn[nH]2)C1` (stereo not given), for which the Percent Effect is 15.7%. Consider `O=C(N[C@H]1CCCC[C@@H]1O)c1ccc2nc(-c3ccccc3)[nH]c2c1`, for which the Percent Effect came out at 3.96%. As to `O=C(c1ccoc1)N1CC[C@H]2OCC[C@@]2(COc2ncccc2F)C1`, the Percent Effect is 24.5%.

Consider `CCCn1cc(NC(=O)c2ccc(NC(=O)NC3CC3)cc2)ccc1=O`, for which the Percent Effect came out at 92.8%. With `O=C(CC1CC1)N1C[C@@H]2CN(c3ccccc3)C(=O)[C@@H]2C1`, the Percent Effect was determined as 21.1%. With `O=C(Cc1ccco1)N1C[C@H]2CCC[C@@]2(COCC2CC2)C1`, the Percent Effect was 20%.

For the molecule `COc1cc(CCC(C)O)c(OC)c2c1OCO2` (stereo not given), the Percent Effect is 0%. `CN(C)C(=O)c1nc2c(s1)CCCN2Cc1ccccc1`: the Percent Effect is -245%.

Turning to `CCC[C@@H]1CN(C(=O)c2ccccc2-c2ccccc2)C[C@H]1N(C)C`, the Percent Effect was 8.57%.

For the molecule `Cc1cc(CNc2ccc3nc(C)sc3c2)no1`, the Percent Effect amounted to 58.6%. The result for `CN1CCCC1c1cccc(Cc2ccccc2F)n1` (stereo not given) reads 16.7%; that for `CNc1nc(C)c(-c2nc(-c3c(C)ncc4c3CCNC4)no2)s1`, 7.79%; that for `Cc1nc(COC[C@@H]2CC[C@H]3[C@H](CCN3C(=O)C3CC3)O2)cs1`, 14.7%. `Cn1cc(C(=O)N[C@H]2CN(Cc3nccs3)[C@@H]3CCCO[C@H]23)cn1`: the Percent Effect stood at 28.6%. As for `Cc1csc(CN2CC[C@H]3C[C@@H](c4noc(C)n4)O[C@@H]3C2)n1`, the figure is 12.9%; as for `CCOc1cc(N2CCN(C(=O)c3ccc(OC)cc3)CC2)nc(C)n1`, 5.98%. For the molecule `CN(C)CC(=O)N1CCCC1c1ccccn1` (stereo not given), the Percent Effect worked out at 8.63%. With `CCN(CCN(C)C)c1nc(CCN)nc2sc(C)c(C)c12`, the Percent Effect came out at 54%. In the case of `Cc1[nH]ccc1C(=O)N1C[C@H]2CC[C@@H]1CN(S(=O)(=O)N(C)C)C2`, the Percent Effect worked out at 16.1%. For `Cc1ccc(N2CCC3(CC2)COCCN(c2nccs2)C3)nn1`, the Percent Effect was 58.5%.

Regarding `Cc1ccc(C(=O)N2C[C@@H]3[C@@H](C2)OCC(=O)N3Cc2cccnc2)o1`, the Percent Effect amounted to 22.1%. `Cc1ccc(CN2C[C@H](N(C)Cc3cncnc3)[C@H]3OCCC[C@H]32)o1`: the Percent Effect amounted to 15.4%. Consider `CC(C)N1C[C@@H]2OCC(=O)N(Cc3ccccc3)[C@@H]2C1`, for which the Percent Effect stood at 8.11%. Consider `COCCOC(=O)N1CCN2C[C@@H](CO)[C@H](c3ccccc3)[C@H]2C1`, for which the Percent Effect was determined as 2.04%. `Cc1cc(C(=O)Nc2cccn(Cc3ccccc3)c2=O)no1`: the Percent Effect stood at 23.9%.

In the case of `c1cnc(N2CCO[C@H]3CN(CC4CCCC4)C[C@H]32)cn1`, the Percent Effect was 9.91%.

Take `CCc1cc(C(C)Nc2nc(-c3cccnc3)nc3c2CNC3)on1` (stereo not given): the Percent Effect amounted to 17.1%. For `CS(=O)(=O)N1C[C@@H]2COC[C@]2(COCC(=O)N2CCCC2)C1`, the Percent Effect was found to be 2.73%. `CN1CCN(C(=O)[C@H]2CC[C@@H]3[C@@H](CCN3Cc3nccs3)O2)CC1`: the Percent Effect turned out to be -10.1%. On to `COc1ccc(-c2nc(CN3CCc4c(ncn4C)C3)cs2)cc1`, for which the Percent Effect came to 57.5%. For the molecule `Cc1cc(C(=O)N2C[C@H]3CC[C@@H]2CN(Cc2ccccn2)C3)nc(N)n1`, the Percent Effect is -4.84%. Regarding `CCOc1ccc(C(=O)N(CCOC)Cc2c(C)nn(CC)c2C)o1`, the Percent Effect amounted to 63.3%. On to `CN(C)c1cccc(C(=O)N2C[C@H]3CC[C@@H]2CN(C(=O)C2CCC2)C3)c1`, for which the Percent Effect is 18.4%.

For the origin of these results see ChEMBL document CHEMBL3988442, “University of Dundee, Small-Polar-MMV Screening Library” (2021).
